Hits are enriched below; roughly 1.4% of the tested compounds scored in any of these assays.
KCNH2 WT inh: KCNH2 (human, wildtype) channel inhibition | U2OS, BacMam KCNH2, thallium flux FluxOr; stronger effect = lower value | activity change, % at 1.84 µM | 340,000 compounds, 0.37% hits;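 active means maximum activity change below -70%; inconclusive means maximum activity change between -70% and -50%; inactive means maximum activity change above -50%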; further: on the % scale 0 is the no-effect control and ±100 the full control effect
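U2OS cells transduced with wild-type KCNH2 virus are loaded with FluxOr dye for 45 min, and thallium flux is measured in kinetic reads before and after stimulation buffer. Rate constants are normalized to DMSO controls.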
EPAC1 antagonist: EPAC1 (human) antagonism | EPAC1 GEF assay, Rap1b-BODIPY-GDP exchange fluorescence | Potency, µM (series often up to 115 µM), for inactives: at the highest dose activity change, negative = inhibition, most hits filed as inhibitors | 360,000 compounds, 0.14% hits;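 further: potency means the concentration at half of the fitted maximal effect; plate controls were vehicle for no effect and positive control for full effect; nearly all actives have a fitted effect of over 50% in size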
Target sequence (O95398 whole entry, looked up): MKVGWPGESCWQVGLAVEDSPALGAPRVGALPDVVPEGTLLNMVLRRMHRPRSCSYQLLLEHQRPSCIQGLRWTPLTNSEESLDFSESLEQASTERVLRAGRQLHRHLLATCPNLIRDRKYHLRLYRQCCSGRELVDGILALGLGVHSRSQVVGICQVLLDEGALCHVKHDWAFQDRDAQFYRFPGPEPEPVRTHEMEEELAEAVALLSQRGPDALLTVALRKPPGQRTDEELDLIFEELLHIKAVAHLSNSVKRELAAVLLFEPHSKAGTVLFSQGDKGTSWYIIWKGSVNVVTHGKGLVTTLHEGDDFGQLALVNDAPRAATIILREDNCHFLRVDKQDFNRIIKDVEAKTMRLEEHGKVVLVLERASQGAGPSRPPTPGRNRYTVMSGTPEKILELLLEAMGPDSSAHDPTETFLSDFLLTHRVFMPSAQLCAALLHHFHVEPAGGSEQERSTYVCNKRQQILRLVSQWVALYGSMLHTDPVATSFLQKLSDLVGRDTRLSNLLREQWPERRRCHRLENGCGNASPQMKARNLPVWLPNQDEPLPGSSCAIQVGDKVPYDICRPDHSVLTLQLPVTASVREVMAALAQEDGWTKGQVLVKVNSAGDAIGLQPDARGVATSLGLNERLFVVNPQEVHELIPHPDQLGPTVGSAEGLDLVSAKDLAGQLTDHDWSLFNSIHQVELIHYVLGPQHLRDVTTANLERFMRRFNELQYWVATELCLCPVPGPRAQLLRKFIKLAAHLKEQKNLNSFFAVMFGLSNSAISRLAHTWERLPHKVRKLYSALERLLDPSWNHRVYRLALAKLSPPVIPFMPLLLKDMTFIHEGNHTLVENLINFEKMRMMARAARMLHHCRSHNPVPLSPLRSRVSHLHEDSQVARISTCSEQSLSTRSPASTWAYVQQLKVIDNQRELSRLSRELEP
EPAC2 agonist: agonists of human EPAC2 (RAPGEF4) | EPAC2 activation, biochemical qHTS; response scale: 100% = 6.5 mM cAMP response | Potency, µM (doses to about 154 µM), for the others: top-dose activation, actives largely listed as activators | 360,000 compounds, 0.079% hits | AID 720711; further: potency means the concentration at half of the fitted maximal effect; nearly all actives have a fitted effect of over 50% in size
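Exchange assay: 100 nM EPAC2 with 250 nM Rap1B-BODIPY-GDP and 50 uM GDP. Fluorescence (ex 480/em 540 nm) read every 5 min for 30 min at room temperature. Data normalized to 6.5 mM cAMP as agonist control.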
EPAC1 agonist: activates human EPAC1 exchange factor | O95398 | EPAC1 agonist qHTS, biochemical assay; response scale: 100% = response to 6.5 mM cAMP | Potency, µM (highest dose often 154 µM), for the others: at the top dose activation, actives largely listed as activators | 360,000 compounds, 0.073% hits; further: potency means the concentration at half of the fitted maximal effect; nearly all actives have a fitted effect of over 60% in size
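Compounds were pinned as a concentration titration into mixtures of EPAC1 (100 nM), BODIPY-GDP-loaded Rap1B (250 nM) and GDP (50 uM). After 5 min at room temperature, fluorescence was followed for 30 min; activity was scaled to 6.5 mM cAMP.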
EPAC2 antag: blocks human EPAC2 exchange factor | EPAC2 GEF exchange of Rap1B-BODIPY-GDP, fluorescence | Potency, µM (top dose mostly 114 µM), inactives show at the top dose activity, negative = inhibition, actives largely listed as inhibitors | Q8WZA2 | 360,000 compounds, 0.18% hits | AID 720708; further: potency means the concentration at half of the fitted maximal effect; on the % scale 0 is the no-effect control and ±100 the full control effect; nearly all actives have a fitted effect of over 45% in size
KCNH2 3.1 inh: blocks the human KCNH2 3.1 channel isoform. activity change, % (tested at about 1.8 µM). 340,000 compounds, 0.95% hits. U2OS KCNH2 3.1, thallium flux FluxOr; stronger effect = lower value;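 active means maximum activity change below -70%; inconclusive means maximum activity change from -70% to -50%; inactive means maximum activity change above -50%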;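 further: thallium influx rate constant from kinetic fluorescence after stimulation buffer; on the % scale 0 is the no-effect control and ±100 the full control effect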
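Normalized rate constant (relative to positive and negative DMSO controls) derived from a 2 min kinetic fluorescence read after stimulation; U2OS cells expressing the 3.1 isoform via virus at 1.77 x 10^8 /mL.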
The depositor's hits bear a star. Unless noted, the call rests on the fitted dose curve; in most records, active means well fitted curve in the direction sought with a large enough effect; inconclusive means small, poorly fitted or top-dose-only effect, or another doubt; inactive means no such curve, though single readings can be large; an effect the other way counts as inactive or inconclusive.

How did Cc1c(NC(=S)NC(=O)c2ccc(COc3ccccc3)cc2)cccc1C(=O)O do in these assays?
KCNH2 WT inh: -231.2*; EPAC1 antagonist: -26.6%; EPAC2 agonist: 6.1%; EPAC1 agonist: -7.8%; EPAC2 antag: -2.9%; KCNH2 3.1 inh: 17.0

Results for N#CC(C(=O)NC1CC1)c1nc2ccccc2nc1N1CCN(C/C=C/c2ccccc2)CC1 (stereo not given) ?
KCNH2 WT inh: -104.0*; EPAC1 antagonist: 13.0%; EPAC2 agonist: -7.0%; EPAC1 agonist: 6.3%; EPAC2 antag: 25.0%; KCNH2 3.1 inh: -85.8*

Results for O=C(O)C/C(=C\c1cccc(NC(=O)c2ccccc2Cl)c1)c1nc2ccccc2s1 ?
KCNH2 WT inh: 34.9; EPAC1 antagonist: 0.0%; EPAC2 agonist: -1.9%; EPAC1 agonist: -8.8%; EPAC2 antag: 4.0%; KCNH2 3.1 inh: -6.2

How did Cc1c(NS(=O)(=O)c2cccs2)cccc1-c1nc2cccnc2s1 do in these assays?
KCNH2 WT inh: -3.3; EPAC1 antagonist: -5.8%; EPAC2 agonist: 21.5%; EPAC1 agonist: 14.3%; EPAC2 antag: -7.5%; KCNH2 3.1 inh: -87.5*

What do the screens show for `OCCOCCNc1ncnc2nc[nH]c12`?
KCNH2 WT inh: -4.4; EPAC1 antagonist: 6.8%; EPAC2 agonist: 4.0%; EPAC1 agonist: -9.7%; EPAC2 antag: 20.0%; KCNH2 3.1 inh: -207.2*

Results for Cc1ccc(-n2cccn2)c(CN2CCCC(C(=O)c3ccc4c(c3)OCO4)C2)c1 (stereo not given) ?
KCNH2 WT inh: inconclusive; EPAC1 antagonist: 10.0%; EPAC2 agonist: 5.5%; EPAC1 agonist: 2.9%; EPAC2 antag: -7.0%; KCNH2 3.1 inh: -94.3*

How did O=c1cc(-c2ccccc2Cl)oc2c(NS(=O)(=O)c3cc(Cl)cc(Cl)c3O)ccc(O)c12 do in these assays?
EPAC1 antagonist: 35.5µM*; EPAC2 agonist: 0.4%; EPAC1 agonist: 1.3%; EPAC2 antag: 28.2µM*

What do the screens show for `CN(C)C1=NCCN1CCCC1CCCCC1`?
KCNH2 WT inh: -2.3; EPAC1 antagonist: -4.2%; EPAC2 agonist: 6.7%; EPAC1 agonist: -5.7%; EPAC2 antag: 7.5%; KCNH2 3.1 inh: -28.5

Results for Cc1cccc(CCNS(=O)(=O)c2ccc(S(=O)(=O)N3CCCCC3)cc2)c1 ?
KCNH2 WT inh: 2.7; EPAC1 antagonist: 1.1%; EPAC2 agonist: 4.1%; EPAC1 agonist: 0.0%; EPAC2 antag: -0.7%; KCNH2 3.1 inh: -11.8

How did Cn1c(C(=O)N2CCN(c3ccc([N+](=O)[O-])cc3)CC2)cc2c(=O)[nH]c3ccccc3c21 do in these assays?
KCNH2 WT inh: -71.3*; EPAC1 antagonist: -23.3%; EPAC2 agonist: 5.9%; EPAC1 agonist: 10.2%; EPAC2 antag: -1.2%; KCNH2 3.1 inh: -95.7*

Results for O=C(C1CCCN1S(=O)(=O)c1cccc2nsnc12)N1CCN(c2ccc(F)cc2)CC1 (stereo not given) ?
KCNH2 WT inh: 35.5; EPAC1 antagonist: 12.3%; EPAC2 agonist: 7.2%; EPAC1 agonist: 6.3%; EPAC2 antag: 5.5%; KCNH2 3.1 inh: -73.6*

How did N=c1n(CC(=O)c2ccc([N+](=O)[O-])cc2)c2ccccc2n1Cc1ccccc1 do in these assays?
KCNH2 WT inh: 7.1; EPAC1 antagonist: 2.5%; EPAC2 agonist: -39.3%; EPAC1 agonist: -12.2%; EPAC2 antag: 9.4%; KCNH2 3.1 inh: -74.8*

Results for COc1ccc(C(=O)Nc2cccc(/C=C(\CCC(=O)O)c3nc4ccccc4s3)c2)cc1 ?
KCNH2 WT inh: -2.3; EPAC1 antagonist: 56.2µM*; EPAC2 agonist: -2.5%; EPAC1 agonist: -3.8%; EPAC2 antag: 31.9%; KCNH2 3.1 inh: 8.5

Results for CC(=O)Nc1ccc(N2C(=O)c3ccc(S(=O)(=O)c4ccc(C(=O)O)cc4)cc3C2=O)cc1 ?
KCNH2 WT inh: -167.6*; EPAC1 antagonist: 4.6%; EPAC2 agonist: -3.1%; EPAC1 agonist: 7.9%; EPAC2 antag: 27.9%; KCNH2 3.1 inh: 21.8

What do the screens show for `O=C(c1cc([N+](=O)[O-])[nH]n1)N1CCSCC1`?
KCNH2 WT inh: 6.1; EPAC1 antagonist: -5.4%; EPAC2 agonist: 7.4%; EPAC1 agonist: -0.3%; EPAC2 antag: 0.9%; KCNH2 3.1 inh: 0.1

Results for O=C(NCc1ccccc1Cl)C1CCN(C(=O)c2ccco2)CC1 ?
KCNH2 WT inh: -10.3; EPAC1 antagonist: 1.7%; EPAC2 agonist: 10.3%; EPAC1 agonist: -0.9%; EPAC2 antag: 4.4%; KCNH2 3.1 inh: -12.3

Results for OCC[C@@H]1C[C@@H](O)[C@H](O)[C@@]2(OCc3ccccc32)O1 ?
KCNH2 WT inh: -1.1; EPAC1 antagonist: 2.1%; EPAC2 agonist: 16.9%; EPAC1 agonist: 3.6%; EPAC2 antag: -0.5%; KCNH2 3.1 inh: 23.1

How did CC(=O)c1cccc(NC(=O)Cc2cccs2)c1 do in these assays?
KCNH2 WT inh: 0.5; EPAC1 antagonist: -9.7%; EPAC2 agonist: 10.5%; EPAC1 agonist: -0.6%; EPAC2 antag: 10.4%; KCNH2 3.1 inh: 2.6

What do the screens show for `CN(C)CCC(=O)N1C/C(=C/c2ccccc2)C(=O)/C(=C\c2ccccc2)C1`?
KCNH2 WT inh: 47.1; EPAC1 antagonist: -11.4%; EPAC2 agonist: -3.4%; EPAC1 agonist: -21.2%; EPAC2 antag: 16.6%; KCNH2 3.1 inh: -72.3*

Results for S=c1nc(COc2ccccc2)[nH]c2ccccc12 ?
KCNH2 WT inh: -90.7*; EPAC1 antagonist: -0.6%; EPAC2 agonist: 6.4%; EPAC1 agonist: 17.3%; EPAC2 antag: 2.1%; KCNH2 3.1 inh: -19.6

How did CCc1nc2ccc(C(=O)NCCc3ccccn3)cn2c1N(C)CCC(C)C do in these assays?
EPAC1 antagonist: -14.2%; EPAC2 agonist: -0.3%; EPAC1 agonist: -8.7%; EPAC2 antag: 10.8%

What do the screens show for `COc1ccc2c(CN3CCN(Cc4ccccc4)CC3)cc(=O)oc2c1`?
KCNH2 WT inh: -78.8*; EPAC1 antagonist: -0.5%; EPAC2 agonist: 7.9%; EPAC1 agonist: 1.0%; EPAC2 antag: -6.9%; KCNH2 3.1 inh: -107.7*

Results for CCOC(=O)C1=C(C)NC(C)=C(C(=O)OCC)C1C(=O)OCC(=O)NCc1ccccc1 ?
KCNH2 WT inh: -0.3; EPAC1 antagonist: -1.7%; EPAC2 agonist: -7.1%; EPAC1 agonist: -4.8%; EPAC2 antag: -7.6%; KCNH2 3.1 inh: 6.0

Source: PubChem BioAssay (National Center for Advancing Translational Sciences (NCATS))
